# Reference: PubChem BioAssay AID630 (Emory University Molecular Libraries Screening Center, 2007)
# Hit rate of the full screen: of about 88,000 compounds, about 260 (0.3%) were called active. The sample holds actives, similar compounds and a random draw of the others, so the mix is not that of the screen. A number with no mark means an inactive call.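 Rule for the calls: active = compounds that reduce the energy-transfer binding signal between the protein and its labelled peptide by more than half; inactive = the rest.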
# Target: Mothers against decapentaplegic homolog 3 (Homo sapiens) (UniProt P84022)
# Experiment: Smad3/FoxH1 peptide binding inhibitors, primary screen, biochemical, TR-FRET (AID 630);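 note: 0% = Smad3 plus labelled peptide maximal FRET and 100% = peptide-only background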
# Settings: TR-FRET Smad3/Dy647-FoxH1 peptide binding, europium anti-His; at 25 µM; stronger effect = higher value
# Sequence of Mothers against decapentaplegic homolog 3 (Homo sapiens) (P84022 whole entry, looked up): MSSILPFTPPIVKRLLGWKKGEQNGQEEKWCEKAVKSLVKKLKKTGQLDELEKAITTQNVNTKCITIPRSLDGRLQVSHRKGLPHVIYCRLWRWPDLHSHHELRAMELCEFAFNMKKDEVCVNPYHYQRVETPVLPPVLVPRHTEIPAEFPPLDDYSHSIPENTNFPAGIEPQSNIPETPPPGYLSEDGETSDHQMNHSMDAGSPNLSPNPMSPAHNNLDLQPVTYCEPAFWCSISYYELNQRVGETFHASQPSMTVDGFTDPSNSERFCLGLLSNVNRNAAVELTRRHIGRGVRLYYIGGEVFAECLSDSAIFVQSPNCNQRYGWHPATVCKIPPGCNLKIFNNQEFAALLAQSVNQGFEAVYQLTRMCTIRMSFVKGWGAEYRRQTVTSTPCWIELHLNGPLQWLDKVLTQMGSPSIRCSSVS
row,SMILES,inhibition
1,CN(C)c1ccc(CNC2C3CC4CC(C3)CC2C4)cc1 (stereo not given),8.16%
2,C=CCN(N=Nc1cccc([N+](=O)[O-])c1)c1cccc([N+](=O)[O-])c1,5.93%
3,FC(F)(F)c1cnc(Oc2ccccc2-c2nnc(-c3ccc(Cl)cc3)o2)c(Cl)c1,6.7%
4,Cc1cc2c(cc1C)NC1=C(N2)O[C@H](c2c[nH]c3ccc(COc4ccccc4)cc23)C1=O,81.3% (active)
5,Cc1cc(NC(=O)CS(=O)(=O)c2cn(C)c3ccccc23)no1,-0.74%
6,CCOc1c(Cl)cc(/C=N/O)cc1OC,5.66%
7,COC(=O)c1cc(NC(=O)CC2C(=O)NCCN2C(=O)c2ccc(F)cc2)cc(C(=O)OC)c1 (stereo not given),-2.76%
8,CC(C)OC(=O)c1c(NC(=O)c2ccco2)sc2c1CCCC2,-1.98%
9,CCn1c(C)nc2cc(C(=O)NNS(=O)(=O)c3ccc(C)cc3C)ccc21,2.77%
10,CCOc1ccc(NC(=O)N(CC(C)C)CC(C)C)cc1,3.46%
11,O=C(O)c1ccc(C(=O)O)c2c(C(=O)O)ccc(C(=O)O)c12,-1.5%
12,O=C(CCN1CCc2ccccc2C(O)(c2ccccc2)C1)c1ccc2c(c1)OCCO2 (stereo not given),8.66%
13,CC(C)CCNC(=O)Cn1c(=O)oc2cc(S(=O)(=O)N3CC(C)CC(C)C3)ccc21 (stereo not given),7.82%
14,C=C(C)CNC(=S)/N=c1\scc(C)n1CC,91.6% (active)
15,Cc1ccc(/C=N/NC(=O)Cn2nc(C)c(Br)c2C)o1,21.4%
16,COc1ccc(N/N=C2/CCCCC2=O)cc1,-1.11%
17,Cc1cc(C)n(-c2cc(Oc3ccccc3)ncn2)n1,3.36%
18,CS(=O)(=O)N(CC(=O)N1CCN(c2ccc(F)cc2)CC1)C1CCCCC1,-8.5%
19,Cc1cccc(C(=O)Nc2ccccc2N2CCN(c3ccc(F)cc3)CC2)c1,3.31%
20,Cc1cccn2c(=O)c(/C=C(\C#N)S(=O)(=O)c3ccc(Cl)cc3)c(N3CCC(C(N)=O)CC3)nc12,0.22%
21,CC(=O)C1=C(C)NC(C)=C(C(C)=O)C1c1cn(-c2ccccc2)nc1-c1cccs1,-6.06%
22,O=S1(=O)C=C(SCCN2CCCC2)c2ccccc21,17.4%
23,O=C(O)COc1c(Cl)cc(Cl)c2cccnc12,-8.45%
24,Cc1c(CCO)c(=O)n(-c2ccccc2)n1S(=O)(=O)c1ccc(F)cc1,-23.9%
25,Cc1ccc(S(=O)(=O)N(c2cccc(C)c2)C2CCS(=O)(=O)C2)cc1 (stereo not given),0.21%
26,Cc1ccc(C2C(C#N)C(C#N)N3CCCN23)cc1 (stereo not given),-8.98%
27,CCC(CC)C(=O)N1CC(=O)Nc2ccc(Br)cc2C1c1ccccc1 (stereo not given),1.61%
28,Cc1ccc(S(=O)(=O)NCC(C)NS(C)(=O)=O)cc1 (stereo not given),-1.07%
29,O=C(O)/C=C/C(=O)Nc1ccc2c(c1)-c1ccccc1C2,0.91%
30,CCCn1c(C)cc(C(=O)COC(=O)c2c(C)nn(-c3ccccc3)c2C)c1C,-7.34%
